# mHTT-CaM PPI inh = disrupts binding of mutant huntingtin to calmodulin; P42858; AlphaScreen His-mHTT/GST-CaM binding, luminescence; inhibition, % at 15 µM; actives 3.6% (n = 190,000); AID 1671202;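 also: 0% = both proteins with DMSO and 100% = one protein alone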
# Pf apPOL block = Pf-apPOL DNA polymerase inhibition | Recombinant Pf-apPOL, molecular beacon fluorescence, 1.5 h | inhibition, % at 10 µM | actives 0.25% (n = 210,000)
# An asterisk follows results filed as active; . = not tested or not shown. Sampled rows, rich in hits. Any-hit rate of the full collection: about 3.6%. Rule as the data show it: active = inhibition above about 50%; inactive = the rest.
SMILES,mHTT-CaM PPI inh,Pf apPOL block
O=c1[nH]c(=S)c2c(n1C1CCCCC1)CCC2,3,3
C=CCc1cc(Cl)ccc1OCCOCCn1ccnc1,5,1
O=C(NCc1ccco1)C1C2C=CC3(CN(Cc4cccnc4)C(=O)C13)O2 (centres undefined),3,-1
O=C1CSC(c2cccc([N+](=O)[O-])c2)N1c1ccc(Oc2ccccc2)cc1 (centres undefined),78*,0
COc1ccccc1C(=O)Nc1nc2c(s1)CN(S(=O)(=O)c1ccc(C)cc1)CC2,1,-2
CS(=O)(=O)c1ccc2nc(NS(=O)(=O)c3ccccc3[N+](=O)[O-])sc2c1,1,3
CCOc1cccc(=NCc2ccccc2)c2c(C)[nH]c(C)c12,76*,0
COc1ccccc1C1CC(c2ccc(Cl)cc2)Nc2ncnn21 (centres undefined),54*,-3
O=[N+]([O-])c1cc(C(F)(F)F)cc([N+](=O)[O-])c1NCCCn1ccnc1,.,-4
COCCC(=O)N1CCCC2(C1)Nc1ccccc1NC2=NC1CCCC1 (centres undefined),7,-4
O=C(O)C1C2C=CC(C2)C1C(=O)N1CCCCCC1 (centres undefined),1,-5
Cc1ccc(C)c(NC(=O)C2CC(=O)N(CCc3c[nH]c4ccc(Cl)cc34)C2)c1 (centres undefined),67*,1
O=C(Nc1cc(N2CCOCC2)ncn1)c1ccc2nsnc2c1,-12,-2
O=C(CSc1cn(Cc2cccc(F)c2)c2ccccc12)N1CCCCC1,27,3
CC(=O)N1CCc2[nH]c3ccc(C(=O)N4CCOCC4)cc3c2C1,36,-1
CCNC(=O)N1CCCC(n2c(=O)n(C)c3cncnc32)C1 (centres undefined),-4,-5
N#CC(=C(O)CCCN1C(=O)c2ccccc2C1=O)c1nc2ccccc2[nH]1,-1,-15
Cc1cccc(-n2cnc(C(=O)N3CCCCC3C)n2)c1 (centres undefined),-4,-2
CCc1nc(-c2ccccc2O)n(-c2ccccc2)n1,2,-8
O=C(OCC12CC3CC(CC(C3)C1)C2)c1ccccc1,-35,-1
CCCC(=O)NC(/C=C/c1ccccc1)c1cc([N+](=O)[O-])c2cccnc2c1O (centres undefined),12,6
O=C(NC1CCCC1)c1ccc2ncc3c(=O)n(-c4ccc(Cl)cc4)[nH]c3c2c1,86*,5
CCN(CC)c1ccc(N=Cc2c[nH]c3ccccc23)cc1,83*,-6
O=[N+]([O-])c1ccccc1-c1cc(-c2cc(Cl)ccc2O)n[nH]1,100*,2
Oc1ccc(Nc2nc(NCc3ccco3)c3ccccc3n2)cc1,53*,-1
SMILES,mHTT-CaM PPI inh,Pf apPOL block
CC(=O)Nc1ccc2c(c1)OCCO2,.,-2
COc1c(C(C)C)cc(NC(C)=O)cc1C(C)C,-1,-3
C=CCNC(=O)c1cc2c(=O)n3ccccc3nc2n(CCOC)c1=N,-2,-5
Cc1ccc(NC(=O)NC2CCN(c3ccccc3C(=O)N(C)C(C)C)CC2)cc1,18,-2
O=C(Nc1ccc(Nc2ccccc2)cc1)c1ccccc1I,70*,-8
COc1ccc(N2CCN(C(=O)C34CC5(C)CC(C)(CC(C)(C5)C3)C4)CC2)cc1,54*,3
COc1ccc(NC(=O)C2CC(c3ccccc3OC)=NO2)cc1 (centres undefined),-7,-6
CC(C)C1C(=O)N(Cc2cn(CCC3OCCO3)nn2)CCS(=O)(=O)N1Cc1ccc(-c2ccccc2Cl)cc1 (centres undefined),66*,-1
O=c1nc(/C=C/c2ccc(-c3ccc(Br)cc3)o2)cc(C(F)(F)F)[nH]1,99*,-4
O=c1nc2n(-c3cccc(Cl)c3)c3ccccc3cc-2c(=O)[nH]1,2,-3
O=C(O)[C@H]1CC=C[C@H]2CCN(Cc3ccc(Cl)c(Cl)c3)C(=O)[C@@H]12,35,-8
O=C(NCc1cccnc1)C1CCN(Cc2cc3ccccc3n2Cc2ccccc2)CC1,68*,3
O=C1NN(c2cccc(Br)c2)C(=O)/C1=C/c1ccccc1,19,-1
COc1cccc(C(C)NC(=O)CN2C(=O)NC3(CCCCC3)C2=O)c1 (centres undefined),-6,-4
Cc1ccc(Cl)cc1NC(=O)Nc1ccc2c(c1)N(S(C)(=O)=O)CC2,-9,-1
O=C(NCCc1cccs1)C1Cc2ccccc2N2CCN(c3ccccc3)CC12 (centres undefined),95*,-4
CSc1nnc2c(n1)OC(c1ccc(Br)s1)N(C(C)=O)c1ccccc1-2 (centres undefined),71*,5
COc1ccc(-c2nc3n(n2)C(c2ccccc2)C2=C(CC(C)(C)CC2=O)N3)cc1 (centres undefined),52*,-4
CC(=O)N(CN1C(=O)c2ccc([N+](=O)[O-])cc2C1=O)c1ccc(F)cc1,23,3
O=C(NCCCN1CCCC1)c1ccc2nc3[nH]c4ccccc4c3nc2c1,29,-13
C=C[C@H](CC(C)C)N(Cc1ccccc1)S(=O)(=O)N(Cc1ccc(OC)cc1)[C@H](C=C)CC(C)C,-16,-1
COc1ccccc1CNS(=O)(=O)c1ccc(OC)c(OC)c1,-2,-6
CCn1c(/C=C/c2ccccc2Cl)nc2ccccc2c1=O,-1,-8
Cc1nccn1CC1CCN(C(=O)c2ccc(S(=O)(=O)N(C)C)cc2)CC1,-12,1
O=C(Nc1ccc2c(c1)Cc1ccccc1-2)c1coc(NC(=O)C2CC2)n1,30,-4
SMILES,mHTT-CaM PPI inh,Pf apPOL block
COc1ccc(CNc2ccc3c(c2)OCO3)cc1Br,96*,-5
Cn1c(C2CCN(C(=O)NCc3ccc(F)cc3)C2)nc2cccnc21 (centres undefined),2,-6
Cc1ccc(C(=O)N2CCC3(CC2)NC(=O)c2ccc(F)cc2N3C)c(C)c1,0,-2
CC(C)(C)N=C1Nc2ccccc2NC12CCCN(C(=O)NCc1cccc(F)c1)C2 (centres undefined),99*,-4
COCCN=C1Nc2ccccc2NC12CCCN(C(=O)Nc1ccc(OC)cc1)C2 (centres undefined),100*,-6
CCc1c(C)[nH]n(-c2nn[nH]n2)c1=O,100*,.
O=C(c1cccc(OCC2CCCN(C(=O)c3cccc(F)c3)C2)c1)N1CCCCC1 (centres undefined),3,-5
N#CSC(CS(=O)(=O)c1ccc([N+](=O)[O-])cc1)c1ccccc1 (centres undefined),62*,-10
Clc1ccc2nc(CSc3nncn3-c3ccccc3)c(Br)n2c1,-1,3
Cc1cccc(N2CCN(C(=O)c3cccc([N+](=O)[O-])c3C)CC2)c1C,-1,-4
Fc1ccc(-c2cc3n(c2)CCn2cccc2-3)c(F)c1,100*,-2
COc1ccccc1N1CCN(CCOc2ccc(Cl)cc2)CC1,7,-2
O=c1c(-c2ccc(Cl)cc2)coc2c3c(ccc12)OCN(CC1CCCO1)C3 (centres undefined),20,-4
C=CCOc1ccc(C=Nc2ccc(C(C)C)cc2)c(O)c1,2,4
COc1ccc(Cl)cc1N1CCN(C(C)C(=O)Nc2ccc(C)cc2)CC1 (centres undefined),99*,0
